{"source": "PubChem BioAssay (NCATS)", "note": "Inconclusive results are not listed. A call without a number means that no potency is given here. The source made the active and inactive calls. Calls come from the whole dose curve; as a rule, active = well fitted cell-killing curve with a large enough effect; inconclusive = small, poorly fitted or top-dose-only effect; inactive = flat fitted curve, though single readings scatter. Potency is the fitted concentration of half-maximal effect."}
{"experiment": "Cell Viability - LYMP2-018 (AID 985);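 note: compound exposure lasted 24 hr at 37 °C; nearly all actives have a fitted effect of over 50% in size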", "details": "LYMP2-018 lymphoblastoid cells, viability (qHTS); series mostly up to 92.2 µM", "text": "NIH Chemical Genomics Center [NCGC]\nNIH Molecular Libraries Screening Centers Network [MLSCN]\nNational Institutes of Environmental Health Sciences [NIEHS]\nNational Toxicology Program [NTP]\nWe have developed a 1536-well cell-based assay for quantitative high throughput screening (qHTS) against a number of cell lines to determine in vitro cytotoxicity of small molecules. This particular assay uses a human lymphoblastoid cell line (LYMP2-018) purchased from Coriell Institute for Medical Research.\nNCGC Assay Protocol Summary:\nThe CellTiter-Glo luminescent cell viability assay (Promega) is a homogeneous method to measure the number of viable cells in culture. The end point readout of this assay is based on quantitation of intracellular ATP, an indicator of metabolic activity, using the luciferase reaction. Luciferase catalyzes the oxidation of beetle Luciferin to oxyluciferin and light in the presence of ATP. The luminescent signal is proportional to amount of ATP present.\nUsing the CellTiter-Glo luminescent cell viability assay, the amount of cellular ATP was measured in the lymphoblastoid cell line with complete culture medium following compound treatment for 24 hours. The assay was performed in opaque white Kalypsys 1536-well plates. In the screen, tetraoctylammonium bromide was used as positive control. Library compounds were measured for their ability to cause acute toxicity in the cell line, as reflected by a decrease in intracellular ATP levels, in a concentration-dependent manner. […] AC50 values were determined from concentration-response data modeled with the standard Hill equation.\nqHTS protocol for CellTiter Glo lymphoblastoid cellular assay\n[Step] [Parameter] [Value] [Description]\n1. Reagent; 5 uL; 2500 lymphoblastoid cells/well\n2. Time; 5 hr; 37 C incubation\n4. Controls; 23 nL; Tetraoctylammonium bromide 6.4pM to 92 uM\n5. Time; 24 hr; 37 C incubation\n6. Reagent; 5 uL; CellTiter Glo reagent\n7. Time; 30 min; Room Temperature\n8. Detection; Luminescence; Viewlux plate reader\nKeywords: cell viability, cytotoxicity, lymphoblastoid cell line, luminescence, NTPHTS, NTPHTS_NCGC, NIEHS, DSSTox, MLSMR, MLSCN, NIH Roadmap, qHTS, NCGC"}
{"compound": "C=CC(=O)OCCCCCCOC(=O)C=C", "Potency": "39.8 µM (active)"}
{"compound": "CCC(Cl)CC(Cl)C(Cl)C(Cl)C(Cl)C(C)Cl", "note": "(stereo not given)", "Potency": "inactive"}
{"compound": "c1ccc2ncccc2c1", "Potency": "inactive"}
{"compound": "COc1ccc(C)cc1N", "Potency": "inactive"}
{"compound": "CCCCC(CC)COC(=O)COc1ccc(Cl)cc1Cl", "note": "(stereo not given)", "Potency": "inactive"}
{"compound": "CCCCC(CC)COP(=O)(OCC(CC)CCCC)OCC(CC)CCCC", "note": "(stereo not given)", "Potency": "inactive"}
{"compound": "CN(C)c1ccc(C(=N)c2ccc(N(C)C)cc2)cc1", "Potency": "39.8 µM (active)"}
{"compound": "Cc1ccc(C(=O)O)cc1[N+](=O)[O-]", "Potency": "inactive"}
{"compound": "COc1ccc(C(=O)Nc2ccccc2)cc1[N+](=O)[O-]", "Potency": "inactive"}
{"compound": "CCCCCCCCC1CO1", "note": "(stereo not given)", "Potency": "inactive"}
{"compound": "O=[N+]([O-])c1cccc(I)c1", "Potency": "inactive"}
{"compound": "NC(=O)Nc1nc2ccccc2[nH]1", "Potency": "inactive"}
{"compound": "c1ccc(SCCSc2ccccc2)cc1", "Potency": "inactive"}
{"compound": "C[Si](C)(C)Cl", "Potency": "inactive"}
{"compound": "CC(=O)c1ccc(Cl)c(Cl)c1Cl", "Potency": "inactive"}
{"compound": "CC(CCC(=O)O)(c1ccc(O)cc1)c1ccc(O)cc1", "Potency": "inactive"}
{"compound": "CC(C)OCC1CO1", "note": "(stereo not given)", "Potency": "inactive"}
{"compound": "CCCCCCCC/C=C\\CCCCCCCC(=O)N(CCO)CCO", "Potency": "inactive"}
{"compound": "NC(=O)c1ccc([N+](=O)[O-])cc1", "Potency": "inactive"}
{"compound": "c1c[nH]cn1", "Potency": "inactive"}
{"compound": "Nc1cnn([C@@H]2O[C@H](CO)[C@@H](O)[C@H]2O)c(=O)n1", "Potency": "inactive"}
{"compound": "CCCCCCc1ccc(-c2ccc(C#N)cc2)cc1", "Potency": "inactive"}
{"compound": "CC(/C=C/C=C(C)/C=C/C(=O)O)=C\\C=C\\C=C(C)\\C=C\\C=C(C)\\C=C\\C(=O)O", "Potency": "inactive"}
{"compound": "c1ccc2c(c1)ccc1ccccc12", "Potency": "inactive"}
{"compound": "Cc1ccccc1OCC1CO1", "note": "(stereo not given)", "Potency": "inactive"}
{"compound": "CC1=C(/C=C/C(C)=C/C=C/C(C)=C/C=O)C(C)(C)CCC1", "Potency": "39.8 µM (active)"}
{"compound": "C=CC(=O)CC", "Potency": "inactive"}
{"compound": "O=C(O)c1ccc([N+](=O)[O-])cc1", "Potency": "inactive"}
{"compound": "c1ccc(COCc2ccccc2)cc1", "Potency": "inactive"}
{"compound": "C=CC(C)(O)CCCC(C)CCCC(C)CCCC(C)C", "note": "(stereo not given)", "Potency": "inactive"}
{"compound": "Brc1cc(Oc2cc(Br)c(Br)c(Br)c2Br)c(Br)c(Br)c1Br", "Potency": "inactive"}
{"compound": "O=C(Cl)c1ccc([N+](=O)[O-])cc1", "Potency": "inactive"}
{"compound": "CC(=O)CC(=O)Nc1ccccc1", "Potency": "inactive"}
{"compound": "CC/C=C/C/C=C/C/C=C/CCCCCCCC(=O)OCC", "Potency": "31.6 µM (active)"}
{"compound": "O=C(O)/C=C/c1ccc(/C=C/C(=O)O)cc1", "Potency": "inactive"}
{"compound": "O=[N+]([O-])c1cc(N(CCO)CCO)ccc1NCCO", "Potency": "inactive"}
{"compound": "c1cc2c3c(c1)ccc1cccc(c13)C2", "Potency": "inactive"}
{"compound": "c1ccc(Nc2cccc3ccccc23)cc1", "Potency": "inactive"}
{"compound": "C=C(C#N)C(=O)OCC", "Potency": "inactive"}
{"compound": "CC(=O)Nc1cccc(C)c1", "Potency": "inactive"}
